The chains are these.
B1: ENSMUSG00000032194.180|Kank2|82:88;185:189 (ssRNA)
RNA: GGGAGUUCUACAGUCCGACGAUCGCUUCGAUAUCCGCAUGCUAUGGCCUCAGAGCACUCCCAGAACUAGCUUAAAGUGACAGGCUUUGCUGAAAUCCAAAGGGACAAAAGAGUAGUUUUAUGUUACACACAUUGUUUUUAAUGCCCUGGAGCUCCUGCUGGUGACAGGAGAGACAGACAGGCUGCACCUUUCUCUAACUGGGGUUCCUUUCUGGCCCCAGGAUCUCACACACGUUCGUGGGGGGAUUUUGUUGUUGUUUCUUUGUUUCUUUUCUUCAUAAAGAAGAAAAAGGAAACAACUUCUCUCUUGCGGUCGCACUAGUGUGGAAUUCUCGGGUGUCAAGG
B2: ENSMUSG00000061578.618|Ksr2 (ssRNA)
RNA: GGGAGUUCUACAGUCCGACGAUCGCUUCGAUAUCCGCAUGCUAGUGGCUUGCCUGGCUGGCCUGUGAUAUAGUGGACUGUCUUAGUGAUCGGACUUCAGGGAGCAACCUAUAGGAAAUGCAAAGGCUUAGAGGGGACGGACAGCUCCCUGACCCUGGAUGGCCAGGAAUGGUGCUAGCUAGGGUGUGAGCCAAGCCCUUGAGGCUACUGUGAGUUAUGAGAUGUGUCCAACCCUCAGCCCACAGACUGCAUAUGCCCCAGGACAGCUGUGAAGGUGACCCAAUACAAAAUCGUAAACUAACUUCUCUUGCGGUCGCACUAGUGUGGAAUUCUCGGGUGUCAAGG
B3: ENSMUSG00000061578.593|Ksr2 (ssRNA)
RNA: GGGAGUUCUACAGUCCGACGAUCGCUUCGAUAUCCGCAUGCUAUCUGGGAUAAAAAAAAAAAGUCAAAAGAAAUAAAAUAUGAUUCAGGCAAAUUCAAUGCAACUCAAAAUUUCCACCAAUCCCAUAUUGUCCCUAGCAAUGACAAAAUUAUUUGCAAGACAGACCCUGUGACCUGUAGAGGCAAAAUAUAUGGUGGCUUGCCUGGCUGGCCUGUGAUAUAGUGGACUGUCUUAGUGAUCGGACUUCAGGGAGCAACCUAUAGGAAAUGCAAAGGCUUAGAGGGGACGGACAGCUCCCUGACCCUCUUGCGGUCGCACUAGUGUGGAAUUCUCGGGUGUCAAGG
B4: ENSMUSG00000061578.1182|Ksr2 (ssRNA)
RNA: GGGAGUUCUACAGUCCGACGAUCGCUUCGAUAUCCGCAUGCUAUGUCCUCGGGUGUCUCUGCUGUAUAUAGGCCAGUCACAAGCCCUUCUAAAAGCCUGCUCUUGUCUGCUUUUGUUUCUCCACCAUGCCCCCUGCCACCUCUUCUGACAGUGCUCAGAUUUAUCAGCCACCUGACCCACAGACCCAUAUGGACACACUAGAAAGCCCAUCCUAGGUCUUUCCAUGGUCUCUCACACCCCUGUCCCCGUCCCCUCCACCCCCCGGCAGCAUGCUUCACUCUAUGAAUGAGCCGCUGGGAUAUUCUCUUGCGGUCGCACUAGUGUGGAAUUCUCGGGUGUCAAGG
B5: ENSMUSG00000061578.1467|Ksr2|36:40 (ssRNA)
RNA: GGGAGUUCUACAGUCCGACGAUCGCUUCGAUAUCCGCAUGCUAUGAAUGGAUGAAUGGAUGGGUGAAUGGAUGGAUAGCAUACUGAAUAAAUGGAUGGAUGGAUGGAUUGAUUUGUGAAUGAAUGGAUGAAUGGAUGGGUAGGUGGGUGGAUGCAUAGGCAAGUAGAUGAAUGAAUAUGUGGGUAGAAGGGUGAGUGGGUGGAUGAAUGGAUGGAUAGGUUGGUAGGUUAAUGUAUUCGUGGAUGGGUGAAUGGAUGGAUGGAUAGAUAGAUGGGAAGGUGGAUGGACAGAUGGAUGGAUGGACUCUUGCGGUCGCACUAGUGUGGAAUUCUCGGGUGUCAAGG
B6: ENSMUSG00000061578.1466|Ksr2|42:46 (ssRNA)
RNA: GGGAGUUCUACAGUCCGACGAUCGCUUCGAUAUCCGCAUGCUAUAUGAAUGAAUGGAUGAAUGGAUGGGUGAAUGGAUGGAUAGCAUACUGAAUAAAUGGAUGGAUGGAUGGAUUGAUUUGUGAAUGAAUGGAUGAAUGGAUGGGUAGGUGGGUGGAUGCAUAGGCAAGUAGAUGAAUGAAUAUGUGGGUAGAAGGGUGAGUGGGUGGAUGAAUGGAUGGAUAGGUUGGUAGGUUAAUGUAUUCGUGGAUGGGUGAAUGGAUGGAUGGAUAGAUAGAUGGGAAGGUGGAUGGACAGAUGGAUGCUCUUGCGGUCGCACUAGUGUGGAAUUCUCGGGUGUCAAGG
B7: ENSMUSG00000061578.1465|Ksr2|48:52 (ssRNA)
RNA: GGGAGUUCUACAGUCCGACGAUCGCUUCGAUAUCCGCAUGCUAUAGGUAUAUGAAUGAAUGGAUGAAUGGAUGGGUGAAUGGAUGGAUAGCAUACUGAAUAAAUGGAUGGAUGGAUGGAUUGAUUUGUGAAUGAAUGGAUGAAUGGAUGGGUAGGUGGGUGGAUGCAUAGGCAAGUAGAUGAAUGAAUAUGUGGGUAGAAGGGUGAGUGGGUGGAUGAAUGGAUGGAUAGGUUGGUAGGUUAAUGUAUUCGUGGAUGGGUGAAUGGAUGGAUGGAUAGAUAGAUGGGAAGGUGGAUGGACAGACUCUUGCGGUCGCACUAGUGUGGAAUUCUCGGGUGUCAAGG
B8: ENSMUSG00000061578.1469|Ksr2 (ssRNA)
RNA: GGGAGUUCUACAGUCCGACGAUCGCUUCGAUAUCCGCAUGCUAUGGAUGGGUGAAUGGAUGGAUAGGUAUGUGAAUAAAUGGAUGGAUGGAUGGAUUGAUUUGUGAAUGAAUGGAUGAAUGGAUGGGUAGGUGGGUGGAUGCAUAGGCAAGUAGAUGAAUGAAUAUGUGGGUAGAAGGGUGAGUGGGUGGAUGAAUGGAUGGAUAGGUUGGUAGGUUAAUGUAUUCGUGGAUGGGUGAAUGGAUGGAUGGAUAGAUAGAUGGGAAGGUGGAUGGACAGAUGGAUGGAUGGAUAGAUAGAUGGACUCUUGCGGUCGCACUAGUGUGGAAUUCUCGGGUGUCAAGG
B9: ENSMUSG00000061578.1472|Ksr2|6:10 (ssRNA)
RNA: GGGAGUUCUACAGUCCGACGAUCGCUUCGAUAUCCGCAUGCUAGAUAGCAUACUGAAUAAAUGGAUGGAUGGAUGGAUUGAUUUGUGAAUGAAUGGAUGAAUGGAUGGGUAGGUGGGUGGAUGCAUAGGCAAGUAGAUGAAUGAAUAUGUGGGUAGAAGGGUGAGUGGGUGGAUGAAUGGAUGGAUAGGUUGGUAGGUUAAUGUAUUCGUGGAUGGGUGAAUGGAUGGAUGGAUAGAUAGAUGGGAAGGUGGAUGGACAGAUGGAUGGAUGGAUAGAUAGAUGGACAGGUGGUUGGUGGAUAACUCUUGCGGUCGCACUAGUGUGGAAUUCUCGGGUGUCAAGG
B10: ENSMUSG00000061578.1468|Ksr2|30:34 (ssRNA)
RNA: GGGAGUUCUACAGUCCGACGAUCGCUUCGAUAUCCGCAUGCUAGAUGAAUGGAUGGGUGAAUGGAUGGAUAGCAUACUGAAUAAAUGGAUGGAUGGAUGGAUUGAUUUGUGAAUGAAUGGAUGAAUGGAUGGGUAGGUGGGUGGAUGCAUAGGCAAGUAGAUGAAUGAAUAUGUGGGUAGAAGGGUGAGUGGGUGGAUGAAUGGAUGGAUAGGUUGGUAGGUUAAUGUAUUCGUGGAUGGGUGAAUGGAUGGAUGGAUAGAUAGAUGGGAAGGUGGAUGGACAGAUGGAUGGAUGGAUAGAUACUCUUGCGGUCGCACUAGUGUGGAAUUCUCGGGUGUCAAGG
B11: ENSMUSG00000061578.1469|Ksr2|24:28 (ssRNA)
RNA: B8 RNA with G67C, U68A, A69U, U70A, G71C
B12: ENSMUSG00000061578.1463|Ksr2|60:64 (ssRNA)
RNA: GGGAGUUCUACAGUCCGACGAUCGCUUCGAUAUCCGCAUGCUAUAGGUGGGUAGAUAGGUAUAUGAAUGAAUGGAUGAAUGGAUGGGUGAAUGGAUGGAUAGCAUACUGAAUAAAUGGAUGGAUGGAUGGAUUGAUUUGUGAAUGAAUGGAUGAAUGGAUGGGUAGGUGGGUGGAUGCAUAGGCAAGUAGAUGAAUGAAUAUGUGGGUAGAAGGGUGAGUGGGUGGAUGAAUGGAUGGAUAGGUUGGUAGGUUAAUGUAUUCGUGGAUGGGUGAAUGGAUGGAUGGAUAGAUAGAUGGGAAGGCUCUUGCGGUCGCACUAGUGUGGAAUUCUCGGGUGUCAAGG

Residue numbers refer to the chain shown, from its start. The full ranking holds about 9,900 sequences; the median of “r (bound/input frequency ratio)” is about 0.7, and the highest 2% start at about 6.5. This is one part of a sample in which the highest values are shown more often than they occur.

Chain of TDP-43 (Q13148 whole entry): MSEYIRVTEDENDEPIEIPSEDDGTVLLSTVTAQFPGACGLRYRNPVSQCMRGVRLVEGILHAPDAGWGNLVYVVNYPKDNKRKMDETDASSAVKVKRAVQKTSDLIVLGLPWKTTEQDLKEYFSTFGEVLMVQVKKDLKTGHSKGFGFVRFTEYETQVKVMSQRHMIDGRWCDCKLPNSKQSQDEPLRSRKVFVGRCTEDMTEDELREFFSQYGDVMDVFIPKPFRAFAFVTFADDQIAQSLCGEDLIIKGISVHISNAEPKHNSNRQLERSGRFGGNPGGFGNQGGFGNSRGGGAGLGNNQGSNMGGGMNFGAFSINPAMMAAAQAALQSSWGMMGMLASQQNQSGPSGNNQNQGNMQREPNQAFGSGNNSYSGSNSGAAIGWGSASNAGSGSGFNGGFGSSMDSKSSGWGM

For this assay, the target named is TDP-43 (Homo sapiens, UniProt Q13148 1-414). The experiment in a line: RNA Bind-n-Seq with designed 260-mer pool; 25 mM Tris-HCl, 150 mM KCl, 3 mM MgCl2, BSA (printed 500 mg/mL), 20 units/mL SUPERase IN; pH not stated; 500 nM RNA pool, 1 h, 4 C; TDP-43 5, 50, 500 nM; high values mean tight binding. Particulars: protein: recombinant; tags: SBP (GST cleaved off with PreScission; pGEX-GST-SBP). The method, boiled down:
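Duplicate measurements used two independent batches of recombinant SBP-tagged TDP-43, which was captured on streptavidin beads at 5, 50 or 500 nM. The beads were incubated with 500 nM of an in vitro-transcribed 260-nt 3′ UTR oligo pool for 1 h at 4 °C in 25 mM Tris-HCl, 150 mM KCl, 3 mM MgCl2, BSA and SUPERase IN. After washing, biotin elution, reverse transcription, PCR amplification and sequencing, binding was expressed as R: each oligo's normalized read abundance in the bound sample over its abundance in input.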
In the case of B1, the binding signal is 0.125 R (bound/input frequency ratio). With B2 the figure was 0.616 R (bound/input frequency ratio). On to B3, for which the binding signal was 0.762 R (bound/input frequency ratio). In the case of B4 it was 0.904 R (bound/input frequency ratio); in that of B5, 6.51 R (bound/input frequency ratio). In the case of B6 it was 6.95 R (bound/input frequency ratio). In the case of B7 it was 5.93 R (bound/input frequency ratio). As to B8, the binding signal is 5.88 R (bound/input frequency ratio). Take B9: the binding signal was 5.45 R (bound/input frequency ratio). B10: the binding signal was 8.93 R (bound/input frequency ratio). In the case of B11, the binding signal is 12.1 R (bound/input frequency ratio). As for B12, the binding signal was 4.6 R (bound/input frequency ratio).

For the origin of these results see article PMC12864922, “TDP-43 directly inhibits mRNA accumulation in neurites through modulation of mRNA stability”.
